Reference: PubChem BioAssay AID1578 (Sanford-Burnham Center for Chemical Genomics, 2009)
Values joined by “and” are separate entries in the source; they are usually repeats but may differ in a detail not shown here. Identical values can stand only once. In all, about 290,000 compounds went through this assay and about 3,000 (1%) were called active. Cut-off read from the data, not from the text of the source: active = inhibition mostly above about 36% (no sharp cut-off); inactive = mostly below about 34%. The sample as a whole holds a higher share of actives than the screen did. More than one record can exist for a structure, and the calls need not agree.

experiment: inhibition of NOD1-driven NF-kB reporter – cell-based, luminescence, uHTS, primary screen (AID 1578); conditions: NOD1-driven NF-kB luciferase reporter cells, at 4 µM, stronger effect = higher value;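 note: HEK-293T reporter cells stimulated with the NOD1 agonist gamma-tri-DAP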

SMILES | inhibition
O=C(NCc1cccnc1)c1ccc(-c2cc(Cl)ccc2Cl)o1 | 42.3% (inactive)
CCS(=O)(=O)CCSc1nc2ccccc2s1 | -2.7% (inactive)
O=C(O)c1ccc(-c2nc3scc(-c4ccccc4)c3c(=O)[nH]2)cc1 | -3.4% (inactive)
COc1cccc2sc(/N=C/N(C)C)nc12 | 4.3% (inactive)
O=c1ccc(-c2ccccc2)n[nH]1 | -29% (inactive)
CCOC(=O)N1CCN(C/C(C)=C/c2ccccc2)CC1 | -12% (inactive)
Cc1ccc(-n2cc(C(=O)c3ccc(N4CCN(C)CC4)cc3)nn2)cc1Cl | -52.8% (inactive)
CC(=O)Nc1ccccc1C(F)(F)F | 5.2% (inactive)
COc1cccc(N2CCN(C(C)C(=O)NC34CC5CC(CC(C5)C3)C4)CC2)c1 (stereo not given) | -31.5% (inactive)
Cn1c(/C(C#N)=C(\O)c2ccc(Cl)s2)nc2ccccc21 | 11.7% (inactive)
O=C(NCC(=O)N(c1cccc(F)c1)C(C(=O)NC1CCCC1)c1ccco1)c1ccco1 (stereo not given) | -35.9% (inactive)
O=c1cc(N2CCN(c3ccc(F)cc3)CC2)[nH]c(=O)n1Cc1ccc(F)cc1 | -13% (inactive)
O=C(O)c1ccc(NS(=O)(=O)c2cccc(C(=O)Nc3ccc(Br)cc3)c2)cc1 | -13.1% (inactive)
O=C(CC1Sc2ccccc2NC1=O)OC(C(=O)NCCc1ccccc1)c1cccnc1 (stereo not given) | 3.7% (inactive)
Nc1nc(-c2ccccc2)c(N=Nc2cccnc2)s1 | 69.6% (active)
COc1cc(/C=C/C(=O)O)ccc1OCc1ccc([N+](=O)[O-])cc1 | -13.3% (inactive)
CNC(=O)CSc1nc2cc(S(=O)(=O)Nc3ccc(OC)cc3)ccc2o1 | -1.2% (inactive)
COc1ccc(N(CC(=O)NC2CCCCC2)C(=O)c2snc(C(N)=O)c2N)cc1 | -27.6% (inactive)
O=C(O)/C=C/c1cccnc1 | -4.2% (inactive)
Cc1cc(NC(=O)CSc2nnc(CNC(=O)c3ccc(F)cc3)o2)no1 | -38.1% (inactive)
N#Cc1ccccc1NC(=O)CSc1nnc(-c2ccncc2)o1 | 4.5% (inactive)
O=c1oc2ccccc2cc1-c1ccc(O)cc1 | 54.1% (inactive)
CCOC(=O)c1cnn(-c2nc(SC)nc3sc4c(c23)CCCC4)c1N | -0.3% (inactive)
CC(=O)C1=C(C)NC(C)=C(C(C)=O)C1c1ccccc1 | -20.8% (inactive)

SMILES | inhibition
O=C(O)CSc1nnc(-c2ccc(Cl)cc2Cl)n1-c1ccc(Br)cc1 | 14.7% (inactive)
CCN(C(=O)CSc1nc2cc(C(=O)OC)ccc2c(=O)n1Cc1ccco1)c1cccc(C)c1 | 74% (active)
CCCNC(=O)COC(=O)CCC(=O)c1cccs1 | -7.8% (inactive)
CCN(Cc1cc2ccccc2[nH]c1=O)S(=O)(=O)c1ccc(OC)cc1 | -5.3% (inactive)
Cc1ccccc1C(=O)Nc1ccnn1C1CCN(C2CCSCC2)CC1 | -16.1% (inactive)
COc1ccc(CCNC(=O)COC(=O)/C=C/c2ccc(OCC#N)c(OC)c2)cc1 | -30.9% (inactive)
O=C(CN(C(=O)c1ccccc1Cl)N1C(=O)C2C3C=CC(C3)C2C1=O)c1cccs1 (stereo not given) | -17% (inactive)
CN1CCN(S(=O)(=O)c2cccc(C(=O)Nc3sc4c(c3-c3nc5ccccc5[nH]3)CCCC4)c2)CC1 | -16% (inactive)
COc1ccc(CNC(=O)CN(Cc2ccc(F)cc2)C(=O)c2csnn2)cc1 | -24.5% (inactive)
C=CCOc1ccccc1CNCc1ccc(F)cc1 | -24% (inactive)
O=C(CCl)Nc1cccc(Oc2cnccn2)c1 | 32.3% (active)
CCCc1cc(-c2[nH]ncc2-c2ccc3c(c2)OCCCO3)c(O)cc1O | 17.6% (inactive)
COc1cc(NC(=S)NCc2cccnc2)c(OC)cc1Cl | -26.2% (inactive)
O=c1[nH]ncc2c3ccccc3n(Cc3ccc(F)cc3)c12 | -2.2% (inactive)
CCCc1nc2ccccc2c(C(=O)OCC(=O)Nc2cccc(S(=O)(=O)N3CCOCC3)c2)c1CC | 25.8% (inactive)
Cc1c(C(=O)N2CCN(c3ccccc3F)CC2)oc2c1C(=O)CC(C)(C)C2 | 0% (inactive)
CCn1c(=O)n(CC)c2cc(N3CCCC3)c(NC(=O)c3c(F)cccc3F)cc21 | -5.8% (inactive)
O=C(O)c1ccc(S(=O)(=O)N2CCC(Cc3ccccc3)CC2)cc1 | 2.5% (inactive)
CC(=O)N1[C@H](Cc2ccccc2)C=C[C@]1(C)C(=O)NCc1ccccn1 | -2.7% (inactive)
O=[N+]([O-])c1cc(S(=O)(=O)NCCN2CCOCC2)ccc1Sc1nnnn1-c1ccccc1 | 46.1% (inactive)
Fc1cccc2sc(Nc3nnc(-c4ccco4)o3)nc12 | 104% (active)
COc1ccc(/C=C/C(=O)Nc2cc(C)nn2-c2nc3ccccc3[nH]2)cc1 | 17.4% (inactive)
CC(C)(C)C(=O)NC(CC(=O)O)c1ccccc1 (stereo not given) | -18.6% (inactive)
CSc1ccccc1C(=O)Nc1cccc(N(C)S(C)(=O)=O)c1 | -8.4% (inactive)

SMILES | inhibition
COc1ccc(-c2csc(NC(=O)c3cccs3)c2C(=O)O)cc1OC | -46.6% (inactive)
COCc1cc(C2C(C(=O)c3ccco3)=C(O)C(=O)N2CCOCCO)ccc1O (stereo not given) | -32.2% (inactive)
O=C(O)c1ccc2cc[nH]c2c1 | 7% (inactive)
O=C(Cc1n[nH]c(=O)[nH]c1=O)N/N=C/c1c(O)ccc2ccccc12 | -32.5% (inactive)
Cc1cc(C)n2nc(C(=O)Nc3c(C)nn(Cc4ccc(F)cc4)c3C)cc2n1 | -36.9% (inactive)
CCN1C(=O)c2ccccc2Sc2ccc(C(=O)NC(C)C)cc21 | 0.6% (inactive)
COc1ccc(O)c(CN2CCC(n3nccc3NC(=O)CCOc3ccccc3)CC2)c1 | -1.2% (inactive)
CC1Cc2ccccc2N1C(=O)CSc1nnc2c(n1)[nH]c1ccc(F)cc12 (stereo not given) | 48.5% (active)
NC(=O)c1ccc(NC(=O)c2ccc(CN3CCOCC3)cc2)cc1 | -20.3% (inactive)
CCOc1cccc2sc(N(CCN(C)C)C(=O)CCS(=O)(=O)c3ccccc3)nc12 | -29% (inactive)
CCc1cccc(NC(=O)CCS(=O)(=O)c2ccc3c(c2)NC(=O)CO3)c1 | -12.9% (inactive)
CSc1nnc(CNS(=O)(=O)c2ccc(Cl)cc2)n1C | -7.4% (inactive)
Cc1c(C(C)(C)C)s/c(=N/S(=O)(=O)c2ccccc2)n1C | 3% (inactive)
CCOC(=O)NC(C(Cl)(Cl)Cl)S(=O)(=O)c1ccccc1 (stereo not given) | 5% (inactive)
CSCCOC(=O)C1=C(C)NC(=O)NC1c1ccc2c(c1)OCO2 (stereo not given) | -24.6% (inactive)
CCS(=O)CCSc1nc2ccccc2s1 (stereo not given) | -10.5% (inactive)
Cc1cc(C(=O)CCl)c(C)n1CC1COc2ccccc2O1 (stereo not given) | 51.3% (active)
O=C(COC(=O)c1ccco1)Nc1ccccc1[N+](=O)[O-] | -4.7% (inactive)
CCc1ccc(CNC(=O)c2ccc(NC(=O)C3=CSCCO3)cc2)cc1 | -44.5% (inactive)
O=C(Nc1ccccc1)NN(C(=O)CCl)c1ccccc1 | 73.9% (active)
O=C(CCS(=O)(=O)c1ccccc1)Nc1ccc2c(c1)OCO2 | -59.3% (inactive)
COC(=O)Cc1[nH]n(-c2nc3ccccc3s2)c(=O)c1C(C)=Nc1ccc(Cl)cc1 | 1% (inactive)
CC(=O)N1CCN(CC(=O)Nc2ccc([N+](=O)[O-])cc2Br)CC1 | -29.7% (inactive)
O=C1C(N2CCOCC2)=C(n2nnc3ccccc32)C(=O)c2ccccc21 | 101% (active)

SMILES | inhibition
CCc1ccc(C2CC(=O)Nc3c2c(=O)nc2c(C)cccn32)cc1 (stereo not given) | -32.6% (inactive)
COc1cccc(N(C(=O)c2ccco2)C(C(=O)NC2CCCC2)c2ccc(N(C)C)cc2)c1 (stereo not given) | -6.7% (inactive)
O=C(O)Cc1sc(-c2ccccc2)nc1-c1ccccc1 | -9.7% (inactive)
Fc1ccccc1/C=C1\CCCC2=C1Nc1ncnn1C2c1ccccc1F (stereo not given) | 91% (active)
Cc1ccc2c(c1)N(CC(=O)NC1CCCC1)C(=O)CO2 | -27.1% (inactive)
Cc1ccc(C(C)C)c(OCCNC(=O)c2cncc(Br)c2)c1 | 16.6% (inactive)
Cn1c2ccccc2c(=O)c2ccc(C#CC3(N)CCCCC3)cc21 | 30.6% (inactive)
CCCCCCCCOC(=O)C(NC(=O)CCC(=O)Nc1ccc(S(N)(=O)=O)cc1)C(O)c1ccccc1 (stereo not given) | -2.4% (inactive)
Brc1c(CSc2nc3ccccc3o2)nc2ncccn12 | -66.9% (inactive)
Cc1ccc(S(=O)(=O)N2CCCC2)cc1C(=O)NCc1ccccn1 | -26.2% (inactive)
O=C(O)c1cc(-c2ccco2)nc2ccc(Br)cc12 | 75.3% (active) and -18.2% (inactive)
Cc1cc(C)n(C(=O)/C(C#N)=C/N(C)C)n1 | -47.6% (inactive)
Cc1ccc2c(c1)C(=O)CC(c1ccc3c(c1)OCCO3)O2 (stereo not given) | -0.6% (inactive)
CCCC/C(O)=C1\C(=O)CCCC1=NCCc1c(C)[nH]c2ccc(OC)cc12 | -7.7% (inactive)
CN1C=C/C(=C\c2cc[n+](C)c3ccccc23)c2ccccc21 | 20.8% (inactive)
O=C(N/N=C/c1ccc(OC(=O)c2ccccc2)cc1)c1cccnc1 | -4.5% (inactive)
Cc1ccccc1Nc1n[nH]c(C)c1[N+](=O)[O-] | -24.5% (inactive)
O=[N+]([O-])c1cnc(Sc2ccncn2)s1 | 66% (active)
O=C(O)c1cccc(NC(=S)NCc2ccccc2)c1 | -23.1% (inactive)
COc1ccc(C(=O)N2CCCC(C(=O)N3CCN(c4ccccc4)CC3)C2)cc1 (stereo not given) | 2.5% (inactive)
Cc1ccc(-c2cc(NC(=O)CCl)n(-c3ccccc3)n2)cc1 | 16% (inactive)
O=C(Nc1cccc2[nH]ncc12)c1ccc(F)cc1 | -0.2% (inactive)
CCCCNC(=S)Nc1ccccc1Cc1ccccc1 | -3.1% (inactive)
